From PubChem BioAssay (NCATS)
Inconclusive results are not listed. Activity calls are given as the source filed them. Calls follow the shape of the full dose curve.

Molecular target: Vitamin D3 receptor (Homo sapiens) (UniProt P11473)
Test: qHTS assay for small molecule antagonists of vitamin D receptor signaling (AID 588541);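 also: receptor activated by calcitriol during compound treatment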
Details: HEK293T VDR-UAS-bla, beta-lactamase ratio, antagonist mode; series mostly up to 76.7 µM
Excerpt: NIH Chemical Genomics Center [NCGC]
U.S. Environmental Protection Agency [EPA]
National Institutes of Environmental Health Sciences [NIEHS]
National Toxicology Program [NTP]
The Vitamin D receptor (VDR) is a member of nuclear hormone receptor superfamily and it plays a critical role in calcium homeostasis and bone metabolism. It plays a role in inducing cell differentiation, inhibiting cell growth and in thrombogenicity. So, VDR that mediates these effects represents a pharmacological target in prevention and treatment of hyperproliferative malignancies, such as cancer and psoriasis, cardiovascular, immunological, inflammatory and renal diseases etc.
NCGC Assay Protocol Summary
Using a beta-lactamase reporter-gene under control of Vitamin D receptor (VDR) response element, a cell-based assay [GeneBLAzer (VDR -UAS-bla assay developed by Invitrogen] was used to measure VDR ligands signaling. GeneBLAzer VDR -UAS-bla HEK293T cells were used with assay medium containing 2% charcoal-stripped FBS. The assay was performed in clear bottom black Greiner 1536-well plates. Library compounds were measured for their ability to inhibit the reporter gene activity. Compounds were screened in a titration series in 1536-well format. The fluorescence intensity (405 nm excitation, 460/530 nm emission) was measured using an EnVision plate reader. Data was normalized relative to 1-alpha,25-Dihydroxy vitaminD3 control (50 nM, 100%) and DMSO only wells (basal, 0%). Concentration-response titration points for each compound were fitted to the Hill equation yielding concentrations of half-maximal inhibition (IC50) and maximal response (efficacy) values.
qHTS protocol for VDR beta-lactamase assay in antagonist mode
[Step] [Parameter] [Value] [Description]
1. Reagent; 5 uL; 2000 cells/well
2. Incubation; 37 C for 5 hrs
4. Controls (DMSO); 23 nL,
5. Agonist (Stimulator); 1uL; 1-alpha,25-Dihydroxy vitaminD3 at 50 nM and 3 nM final concentrations
6. Incubation; 37 C for 16 hrs
7. Detection reagent; 1 uL of CCF4-dye
8. Incubation; RT for 2 hrs
9. Detection; Fluorescence; Envision plate reader

Vitamin D3 receptor (Homo sapiens), sequence (P11473 whole entry, looked up): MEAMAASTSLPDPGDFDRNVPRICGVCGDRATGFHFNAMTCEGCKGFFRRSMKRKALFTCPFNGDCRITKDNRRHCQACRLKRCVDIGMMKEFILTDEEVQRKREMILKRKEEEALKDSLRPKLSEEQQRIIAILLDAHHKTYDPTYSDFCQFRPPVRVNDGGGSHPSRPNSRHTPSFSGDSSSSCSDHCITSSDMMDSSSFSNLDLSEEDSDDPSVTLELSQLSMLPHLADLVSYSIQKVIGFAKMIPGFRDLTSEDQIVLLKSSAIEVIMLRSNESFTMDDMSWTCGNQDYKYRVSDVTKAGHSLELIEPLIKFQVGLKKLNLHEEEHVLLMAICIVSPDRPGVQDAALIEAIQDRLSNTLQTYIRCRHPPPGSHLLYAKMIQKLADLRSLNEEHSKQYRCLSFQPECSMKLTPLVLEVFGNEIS

Row | SMILES | outcome
1 | COC(=O)CCC(=O)OC | inactive
2 | Cc1ccc(C)c(N)c1 | inactive
3 | c1ccc(Nc2ccccc2)cc1 | inactive
4 | FB(F)F | inactive
5 | CC(O)COC(C)(C)C (stereo not given) | inactive
6 | CC(C)CCOC(=O)/C=C/c1ccccc1 | inactive
7 | CCNc1cc(O)ccc1C | inactive
8 | CCc1ccccc1 | inactive
9 | CC(C=O)Cc1ccc(C(C)(C)C)cc1 (stereo not given) | inactive
10 | ON=C1CCCCC1 | inactive
11 | C=CCCCCCC | inactive
12 | Cc1ccccc1C=O | inactive
13 | COc1cccc2sc(N)nc12 | inactive
14 | CCC=O | inactive
15 | O=Nc1ccc(NO)cc1 | inactive
16 | COc1ccc(N)c(C)c1 | inactive
17 | CC(=O)c1cc(C)oc1C | inactive
18 | Cc1ccc2c(c1[N+](=O)[O-])C(=O)c1ccccc1C2=O | inactive
19 | CC(C)(O)C(=O)O | inactive
20 | Cc1ccc(C#N)cc1 | inactive

Row | SMILES | outcome
21 | CCCCOCCOCCSC#N | inactive
22 | COc1ccc(N=[N+]([O-])c2ccc(OC)cc2)cc1 | inactive
23 | C=C(C)OC(C)=O | inactive
24 | NC=O | inactive
25 | c1ccc2[nH]cnc2c1 | inactive
26 | Cc1cc([N+](=O)[O-])ccc1N | inactive
27 | O=C(O)c1cccc(Cl)c1Cl | inactive
28 | CCCCC/C=C/C=C/C=O | inactive
29 | Cc1ccc([N+](=O)[O-])c(N)c1 | inactive
30 | Clc1cc(Cl)cc(Cl)c1 | inactive
31 | Cc1cccc(C(=O)O)c1[N+](=O)[O-] | inactive
32 | O=C(O)/C=C/C(=O)O | inactive
33 | C=CCOC(=O)CCCCCCCC | inactive
34 | CC1=C(/C=C/C(C)=C/C=C/C(C)=C\C=O)C(C)(C)CCC1 | inactive
35 | Clc1ccccn1 | inactive
36 | CN(C)CCCCl | inactive
37 | Cc1ccc2cccnc2c1 | inactive
38 | CC(=O)c1nccs1 | inactive
39 | C=Cc1ccccn1 | inactive
40 | OC/C(Br)=C(\Br)CO | inactive
